Source: PubChem BioAssay (National Center for Advancing Translational Sciences (NCATS))
Shown are actives, neighbours in structure and some others; about 19% of the full set was active somewhere.
TDP1 cell CPT = growth inhibition of DT40 Tdp1-/-;hTDP1 cells with camptothecin (screen for TDP1 inhibitors); chicken DT40 Tdp1-/-;hTDP1 cells + 20 nM CPT, ATP luminescence, 48 h; Potency, µM (highest dose often 46.2 µM), without a hit: at the top dose activity change, negative = growth inhibition, hits mostly inhibitors; 420,000 tested, 12% active; further: nearly all actives have a fitted effect of over 55% in size
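Chicken DT40 Tdp1-/- cells stably complemented with human TDP1 were seeded at 400 cells/well in medium containing 20 nM camptothecin, exposed to pin-transferred compounds, and grown at 37 °C for at least 48 hr. Viability was read as ATP luminescence.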
HT1080-NT tox = kills 2HG-producing HT-1080-NT fibrosarcoma cells | HT-1080-NT fibrosarcoma viability, CellTiter-Glo ATP luminescence, 48 h | Potency, µM (highest dose often 46.1 µM), for inactives: at the highest dose activity, negative = less viability, actives largely listed as cytotoxic | 360,000 tested, 1.6% active;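 further: NT is the 2HG producing partner of a matched IDH1 knockdown line; 0% = DMSO-treated cells and -100% = media-only wells without cells; nearly all actives have a fitted effect of over 55% in size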
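Viability of the 2HG-overproducing fibrosarcoma line after 48 hours of compound exposure at 37 degrees C was determined by luminescence with CellTiter-Glo, and concentration-effect curves were then fitted and categorized.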
TDP1 cell noCPT = qHTS for Inhibitors of human tyrosyl-DNA phosphodiesterase 1 (TDP1): qHTS in cells in absence of CPT; DT40 Tdp1-/- hTDP1 cells, no CPT, ATP luminescence, 48 h; Potency, µM (top dose mostly 46.2 µM), for inactives: at the top dose activity change, negative = growth inhibition, hits mostly inhibitors; 420,000 tested, 15% active; AID 686978, 2013; further: nearly all actives have a fitted effect of over 55% in size
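Luminescent ATP content (CellTiter-Glo) served as the growth readout. Knockout chicken DT40 cells expressing human TDP1 were exposed to compounds without camptothecin for a minimum 48 hr at 37 °C.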
KB-V1 MDR tox = kills drug-selected multidrug resistant KB-V1 cells; KB-V1 MDR cells viability, CellTiter-Glo, 72 h; Potency, µM (doses to about 46.1 µM), usual class: cytotoxic; 400,000 tested, 3.4% active; AID 1347076; further: nearly all actives have a fitted effect of over 60% in size
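Cytotoxicity via CellTiter-Glo luminescence after 72 h compound exposure at 37 degrees C. Cells: drug-selected KB-V1 line, DMEM phenol-red free plus 10% FBS. Compounds tested at multiple concentrations; normalized data fitted to concentration-effect curves.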
KB-3-1 tox = kills parental KB-3-1 adenocarcinoma cells. KB-3-1 viability, CellTiter-Glo ATP luminescence, 72 h. Potency, µM (titrated, usually from 46.1 µM), actives largely listed as cytotoxic. 400,000 tested, 1.4% active. AID 1347075; further: nearly all actives have a fitted effect of over 60% in size
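Multi-concentration cytotoxicity screen in KB-3-1 cells grown in DMEM lacking phenol red with 10% FBS. After 72 h at 37 °C with compound, ATP-dependent luminescence was recorded.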
HT1080 IDH1KD tx = toxicity to HT-1080 IDH1 knockdown cells (counter line). HT-1080 IDH1 knockdown viability, ATP luminescence, 48 h. Potency, µM (titrated, usually from 46.1 µM), for inactives: top-dose activity, negative = toxicity, most hits filed as cytotoxic. 360,000 tested, 2% active;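 further: 0% = DMSO wells and -100% = cell-free medium wells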
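In this qHTS, HT-1080 cells depleted of IDH1 are exposed for 48 h at 37 °C to compound titrations. Toxicity is scored from CellTiter-Glo luminescence, with DMSO as full viability and medium alone as none.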
The depositor's hits bear a star; i = inactive; ? = inconclusive; / = not tested or not shown; [ ] = dose if it differs, or a comment. The call rests on the fitted dose curve; in most records, active means well fitted curve in the direction sought with a large enough effect; inconclusive means small, poorly fitted or top-dose-only effect, or another doubt; inactive means no such curve, though single readings can be large; an effect the other way counts as inactive or inconclusive. Unless noted, on the % scale 0 is the no-effect control and ±100 the full control effect; potency means the concentration at half of the fitted maximal effect.

SMILES | TDP1 cell CPT | HT1080-NT tox | TDP1 cell noCPT | KB-V1 MDR tox | KB-3-1 tox | HT1080 IDH1KD tx
O=C(Nc1ncc(Cc2ccc(SC(F)F)cc2)s1)c1ccc(OC(F)F)cc1 | 1.3µM* | 0.073µM* | 1µM* | 0.33µM* | 0.21µM* | 0.046µM*
N#Cc1ccc(Oc2ccc(-c3nc4ccccc4nc3-c3ccccc3)cc2)cc1C#N | 9.2µM* | -9% | 18µM* | 21µM* | i | -11%
CC1(C(=O)NS(=O)(=O)C2CC2)CCCN(C(=O)C2(c3ccc(Cl)cc3)CCCC2)C1 (stereo not given) | ? | 17% | 12µM* | i | i | 3%
COc1ccc(C)cc1S(=O)(=O)N1CCC(C)CC1 | -6% | -6% | -18% | 18µM* | i | -3%
Cc1cccc(N/N=C/c2ccc(C)s2)c1 | 29µM* | -3% | ? | i | i | -8%
C[C@@H]1Cn2cnc(C(=O)N[C@@H](Cc3c[nH]c4ccccc34)C(=O)OC(C)(C)C)c2C(=O)N1 | -29% | 8% | ? | i | i | -1%
CCOc1ccc(NC(=S)N2CCC(c3ccc(C)cc3)C2)cc1 (stereo not given) | ? | 5% | 13µM* | i | i | -2%
CCN1CCN(C(=O)/C(=C/c2ccco2)NC(=O)c2ccccc2)CC1 | -1% | -3% | -21% | i | i | 3%
Cc1c(C(=O)NCc2ccc(Cl)cc2)oc2ccc3c(c12)C(=O)CC(C)(C)O3 | ? | / | 15µM* | / | / | /
O=c1[nH]c2ccc([N+](=O)[O-])cc2[nH]1 | 10% | -1% | -1% | ? | i | -13%
Cc1oc(-c2ccccc2NC(=O)C2CCCO2)nc1CNC(=O)c1cc(F)c(F)cc1F (stereo not given) | -16%[9.04 µM] | / | -1% | / | / | /
COc1cc(C(=O)Oc2ccc3c(OC)c4ccoc4nc3c2OC)cc(OC)c1OC | -9%[9.04 µM] | / | 5%[9.04 µM] | / | / | /
Cc1cc(SCC(=O)c2cccs2)nc2c(C)cccc12 | 7% | 4% | -13% | ? | i | -9%
Cc1cccc(N2CCN(C(=O)c3c(Cl)cnn3C)CC2)c1C | ? | 5% | ? | ? | ? | 2%
CN(C)CCCN(C(=O)c1cccs1)c1nc2ccc(F)cc2s1 | 16µM* | / | ? | ? | i | /
COc1cnc(N(C)C)nc1Sc1ccc(Cl)cc1 | -30% | -2% | -11% | i | i | -2%
O=C(CSc1nnc(NC2CCCCC2)s1)N1CCOCC1 | 1% | 14%[9.24 µM] | 20% | i | i | 8%
COc1ccc(C(C)(O)c2nc(-c3cccc(C(=O)O)c3)cs2)cc1 (stereo not given) | 14% | 7% | 4% | i | i | -1%
Cc1[nH]c2ccccc2c1/C=C/c1c(C)[nH]c2ccccc12 | 11µM* | / | 10µM* | i | ? | /
O=C(Nc1ccccc1)Nc1ccc(Cl)c([N+](=O)[O-])c1 | -19% | 14% | -15% | ? | ? | 0%
